Test results published in the supplement of paper PMC10849652.
About 7,900 targets were measured; listed, in parts, are those with a hit and a random draw of the rest. About 0.6% of all pairs of compound and target were hits.

Columns and labels:
Test in all cases: log2 fold change, soluble protein after heating vs DMSO (PISA); higher = thermal stabilisation; K562 cells, 10 uM, 30 min; active = over 0.2 and 3.5 SD of the protein, either way, in both replicates (recomputed)
[1] = compound: CC[C@@H]1C(=O)N(C)c2cnc(Nc3ccc(C(=O)NC4CCN(C)CC4)cc3OC)nc2N1C1CCCC1
In short: (§1)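 For each measurement, 10 μM compound was applied for 30 min to K562 cells at 2×10^6 cells/mL. Aliquots were heated for 3 min across 48°C-58°C, pooled, and extracted in PBS with 0.5% NP-40 at 4°C; the supernatant after 21,000xg for 90 min was soluble protein. This was quantified by TMTpro 16plex LC-MS/MS with channel sums equalised, and thermal stability was reported relative to control samples from duplicates, on a log2 fold-change scale.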

[2] = compound: CC[C@@H]1C(=O)N(C)c2cnc(Nc3ccc(C(=O)N[C@H]4CC[C@H](N5CCN(CC6CC6)CC5)CC4)cc3OC)nc2N1C(C)C [volasertib]
In short: as §1

[3] = compound: CC[C@H](C)N1C=C(C2=C(C=C(C=C21)C3=CN=C(C=C3)N4CCNCC4)C(=O)NCC5=C(C=C(NC5=O)C)C)C
In short: as §1

[4] = compound: CC[C@H](C)[C@@H](C(=O)N[C@@H]([C@@H](C)O)C(=O)N[C@@H](CC(C)C)C(=O)[C@]1(CO1)C)NC(=O)[C@H]([C@@H](C)CC)N(C)C(=O)C [epoxomicin]
In short: as §1

[5] = compound: CCn1c(C(=O)N(C2CC2)C2CC2)cc2c3c(ncn3C)c(Nc3cc(C)n(C)n3)nc21
In short: as §1

[6] = compound: CCn1cc(-c2ccnc3[nH]c(-c4cccc(CN(C)C)c4)cc23)c(-c2ccc(NC(=O)N(C)C)cc2)n1
In short: as §1

[7] = compound: CN(C)CC(=O)Nc1ccc2[nH]c(=O)c3ccccc3c2c1
In short: as §1

[8] = compound: CN(CCOC1=CC=C(C=C1)C[C@H]2C(=O)NC(=O)S2)C3=CC=CC=N3 (racemic) [rosiglitazone]
In short: as §1

[9] = compound: CN1C2=C(C3=C1C(=O)N(N=C3)CC4=CC(=CC=C4)N)SC(=C2)S(=O)C
In short: as §1

[10] = compound: CN1CCC(CNc2ccc3ncc(-c4cccc(OC(F)(F)F)c4)n3n2)CC1
In short: as §1

[11] = compound: CN1CCN(CCOc2cc(OC3CCOCC3)c3c(Nc4c(Cl)ccc5c4OCO5)ncnc3c2)CC1 [saracatinib]
In short: as §1

[12] = compound: CN1CCN(c2nc(C3=C(c4c[nH]c5ccccc45)C(=O)NC3=O)c3ccccc3n2)CC1 [sotrastaurin]
In short: as §1

[13] = compound: CN1CC[C@H](c2c(O)cc(O)c3c(=O)cc(-c4ccccc4Cl)oc23)[C@H](O)C1 [alvocidib]
In short: as §1

[14] = compound: CN1CCc2c(c3ccccc3n2Cc2ccc(C(=O)NO)cc2)C1 [Tubastatin A]
In short: as §1

[15] = compound: CNC(=O)C1=CC=CC=C1NC2=NC(=NC=C2Cl)NC3=C(C=C(C=C3)N4CCOCC4)OC
In short: as §1

[16] = compound: CNC(=O)c1ccc(Nc2ncc(C(F)(F)F)c(NCc3nccnc3N(C)S(C)(=O)=O)n2)cc1 [defactinib]
In short: as §1

[17] = compound: CNCc1ccc(-c2[nH]c3cc(F)cc4c3c2CCNC4=O)cc1 [rucaparib]
In short: as §1

[18] = compound: CNc1nc(-c2ccc3c(N)n[nH]c3c2)cc(N2C[C@@H](C(=O)NC3CCCCC3)CC[C@H]2C)n1
In short: as §1

[19] = compound: COC(=O)N[C@@H](C)CNc1nccc(-c2cn(C(C)C)nc2-c2cc(Cl)cc(NS(C)(=O)=O)c2F)n1 [encorafenib]
In short: as §1

[20] = compound: COC(=O)[C@H](CCSC)NC(=O)C1=C(C=C(C=C1)NC[C@H](CS)N)C2=CC=CC=C2
In short: as §1

Measured: log2 fold change

CAMKK2 (UniProt Q96RR4)
active: [2] 0.617
inactive: [1] 0.374 | [3] 0.014 | [4] 0.211 | [5] 0.114 | [6] -0.093 | [7] 0.145 | [8] 0.072 | [9] -0.008 | [10] 0.045 | [11] 0.03 | [12] -0.042 | [13] 0.048 | [14] 0.105 | [15] 0.36 | [16] -0.104 | [17] -0.084 | [18] -0.101 | [19] 0.057 | [20] 0.057

CDK6 (UniProt Q00534)
Sequence of UniProt Q00534 (Q00534 whole entry, looked up): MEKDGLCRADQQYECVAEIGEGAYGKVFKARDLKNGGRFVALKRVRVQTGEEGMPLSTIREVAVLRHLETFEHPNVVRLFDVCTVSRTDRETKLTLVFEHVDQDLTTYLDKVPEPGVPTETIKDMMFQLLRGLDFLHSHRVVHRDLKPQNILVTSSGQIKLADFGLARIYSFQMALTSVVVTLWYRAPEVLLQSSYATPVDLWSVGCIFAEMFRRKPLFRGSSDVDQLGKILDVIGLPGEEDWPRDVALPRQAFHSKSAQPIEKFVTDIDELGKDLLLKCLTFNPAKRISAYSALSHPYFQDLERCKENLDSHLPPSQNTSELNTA
inactive: [1] -0.027 | [2] -0.03 | [3] 0.007 | [4] 0.088 | [5] 0.043 | [6] 0.014 | [7] 0.007 | [8] 0.011 | [9] 0.062 | [10] -0.1 | [11] 0.002 | [12] -0.005 | [13] 0.01 | [14] 0.022 | [15] 0.016 | [16] -0.029 | [17] 0.065 | [18] -0.02 | [19] 0.011 | [20] 0.004

CRKL (UniProt P46109)
Sequence of UniProt P46109 (P46109 whole entry, looked up): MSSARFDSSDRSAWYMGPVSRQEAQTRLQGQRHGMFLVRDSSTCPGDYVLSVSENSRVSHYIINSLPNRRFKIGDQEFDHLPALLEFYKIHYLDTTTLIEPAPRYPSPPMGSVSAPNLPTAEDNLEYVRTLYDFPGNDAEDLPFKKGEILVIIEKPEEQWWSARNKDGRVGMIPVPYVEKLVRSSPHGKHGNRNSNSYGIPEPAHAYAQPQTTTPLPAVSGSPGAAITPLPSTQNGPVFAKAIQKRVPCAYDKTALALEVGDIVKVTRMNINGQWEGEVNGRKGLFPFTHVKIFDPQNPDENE
inactive: [1] -0.012 | [2] -0.039 | [3] 0.007 | [4] 0 | [5] 0.008 | [6] 0 | [7] 0.012 | [8] 0.017 | [9] 0 | [10] -0.016 | [12] 0.003 | [13] -0.044 | [14] 0.003 | [15] -0.01 | [16] -0.052 | [17] -0.001 | [18] 0 | [19] 0.016 | [20] 0.008
active: [11] -1.42

CSNK2B (UniProt P67870)
Sequence of UniProt P67870 (P67870 whole entry, looked up): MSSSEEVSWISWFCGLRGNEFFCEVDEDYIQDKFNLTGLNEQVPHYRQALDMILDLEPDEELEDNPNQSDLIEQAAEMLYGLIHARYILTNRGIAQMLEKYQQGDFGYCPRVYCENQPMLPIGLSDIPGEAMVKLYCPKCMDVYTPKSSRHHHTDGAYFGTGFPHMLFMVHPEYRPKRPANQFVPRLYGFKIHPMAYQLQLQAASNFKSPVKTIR
inactive: [1] -0.029 | [2] 0.009 | [3] 0.043 | [4] 0.019 | [5] 0.001 | [6] -0.051 | [7] 0.027 | [8] 0.034 | [9] -0.048 | [10] -0.176 | [11] 0.074 | [12] 0.036 | [13] -0.035 | [14] 0.021 | [15] 0.246 | [16] -0.09 | [17] -0.116 | [18] -0.031 | [19] 0.024 | [20] 0.038

CRK (UniProt P46108)
Sequence of UniProt P46108 (P46108 whole entry, looked up): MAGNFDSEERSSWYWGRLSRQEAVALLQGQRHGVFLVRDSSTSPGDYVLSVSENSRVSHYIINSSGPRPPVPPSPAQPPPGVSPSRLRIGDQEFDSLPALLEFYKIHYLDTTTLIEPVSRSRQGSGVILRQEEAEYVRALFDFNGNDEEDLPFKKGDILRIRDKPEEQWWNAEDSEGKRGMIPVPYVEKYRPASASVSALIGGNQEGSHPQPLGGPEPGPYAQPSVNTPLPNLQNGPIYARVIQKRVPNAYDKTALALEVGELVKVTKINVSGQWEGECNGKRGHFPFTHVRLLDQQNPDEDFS
inactive: [1] -0.059 | [2] -0.085 | [3] 0.005 | [4] 0.026 | [5] 0.002 | [6] -0.039 | [7] 0.002 | [8] 0.033 | [9] -0.028 | [10] -0.022 | [12] 0 | [13] -0.032 | [14] 0.092 | [15] -0.003 | [16] -0.056 | [17] -0.025 | [18] -0.006 | [19] 0.021 | [20] -0.024
active: [11] -0.768

CIZ1 (UniProt Q9ULV3)
inactive: [1] 0.071 | [2] -0.022 | [3] 0.046 | [4] 0.086 | [5] -0.008 | [6] 0.017 | [7] -0.011 | [8] -0.034 | [9] 0.015 | [10] -0.035 | [11] 0.046 | [12] -0.075 | [13] -0.074 | [14] 0.102 | [15] -0.11 | [16] -0.117 | [17] 0.027 | [18] -0.109 | [19] -0.038 | [20] -0.001

COX15 (UniProt Q7KZN9)
active: [17] -0.236
inactive: [1] 0.057 | [2] 0.023 | [3] -0.037 | [4] -0.018 | [5] 0.05 | [6] 0.021 | [7] 0.006 | [8] 0.085 | [9] -0.044 | [10] -0.015 | [11] 0.071 | [12] 0.004 | [13] -0.015 | [14] -0.009 | [15] -0.008 | [16] -0.003 | [18] -0.017 | [19] 0.023 | [20] 0.002

CAD (UniProt P27708)
inactive: [1] 0.006 | [2] 0.009 | [3] 0.019 | [4] 0.034 | [5] -0.169 | [6] -0.08 | [7] 0.022 | [8] 0.032 | [9] -0.028 | [11] -0.112 | [12] 0.022 | [13] 0.076 | [14] -0.044 | [15] -0.211 | [16] 0.097 | [17] 0.132 | [18] 0.052 | [19] 0.052 | [20] -0.051
active: [10] -0.458

CDK5RAP3 isoform 4 (UniProt Q96JB5)
Sequence of UniProt Q96JB5 (Q96JB5 whole entry, looked up): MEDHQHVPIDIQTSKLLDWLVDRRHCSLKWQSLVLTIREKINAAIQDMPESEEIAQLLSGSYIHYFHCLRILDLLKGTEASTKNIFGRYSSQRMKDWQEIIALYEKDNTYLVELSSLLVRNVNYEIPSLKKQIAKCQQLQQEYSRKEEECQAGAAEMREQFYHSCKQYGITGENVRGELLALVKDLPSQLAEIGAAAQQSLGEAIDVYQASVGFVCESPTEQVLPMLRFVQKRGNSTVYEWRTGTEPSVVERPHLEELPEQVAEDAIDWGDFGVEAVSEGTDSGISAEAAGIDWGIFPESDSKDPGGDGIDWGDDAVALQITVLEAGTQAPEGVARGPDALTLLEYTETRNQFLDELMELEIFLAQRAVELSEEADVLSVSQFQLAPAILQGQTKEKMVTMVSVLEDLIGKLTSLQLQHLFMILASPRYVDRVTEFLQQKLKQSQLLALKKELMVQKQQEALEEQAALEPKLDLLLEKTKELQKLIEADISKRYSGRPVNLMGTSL
inactive: [1] -0.056 | [3] 0 | [4] 0.021 | [5] -0.044 | [6] -0.007 | [7] 0.033 | [8] 0.055 | [9] -0.024 | [10] -0.002 | [11] -0.009 | [12] -0.099 | [13] -0.066 | [14] 0.024 | [15] 0.035 | [16] -0.045 | [17] -0.029 | [18] 0.002 | [19] 0.033 | [20] -0.043
active: [2] -0.296

CALCOCO2 isoform 4 (UniProt Q13137)
inactive: [3] -0.024 | [4] 0.035 | [5] 0.089 | [6] 0.059 | [7] 0.01 | [8] 0 | [9] 0.055 | [10] -0.149 | [11] -0.03 | [12] -0.127 | [13] 0.033 | [14] 0.037 | [15] 0.012 | [16] 0.017 | [17] -0.044 | [18] -0.034 | [19] 0.076 | [20] 0.021
active: [1] -0.634 | [2] -0.471

COX5A (UniProt P20674)
Sequence of UniProt P20674 (P20674 whole entry, looked up): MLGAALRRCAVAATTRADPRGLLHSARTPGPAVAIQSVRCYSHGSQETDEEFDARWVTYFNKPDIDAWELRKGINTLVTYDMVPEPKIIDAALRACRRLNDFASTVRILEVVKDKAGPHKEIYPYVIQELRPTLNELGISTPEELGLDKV
inactive: [1] 0.048 | [2] -0.08 | [3] -0.081 | [4] 0.234 | [5] -0.018 | [6] 0.072 | [7] -0.001 | [8] -0.042 | [9] -0.063 | [10] 0.269 | [11] -0.063 | [12] 0.025 | [13] -0.063 | [14] -0.015 | [15] 0.043 | [16] -0.016 | [17] 0.011 | [18] 0.007 | [19] -0.036 | [20] 0.11

CLASP2 isoform 3 (UniProt O75122)
Sequence of UniProt O75122 (O75122 whole entry, looked up): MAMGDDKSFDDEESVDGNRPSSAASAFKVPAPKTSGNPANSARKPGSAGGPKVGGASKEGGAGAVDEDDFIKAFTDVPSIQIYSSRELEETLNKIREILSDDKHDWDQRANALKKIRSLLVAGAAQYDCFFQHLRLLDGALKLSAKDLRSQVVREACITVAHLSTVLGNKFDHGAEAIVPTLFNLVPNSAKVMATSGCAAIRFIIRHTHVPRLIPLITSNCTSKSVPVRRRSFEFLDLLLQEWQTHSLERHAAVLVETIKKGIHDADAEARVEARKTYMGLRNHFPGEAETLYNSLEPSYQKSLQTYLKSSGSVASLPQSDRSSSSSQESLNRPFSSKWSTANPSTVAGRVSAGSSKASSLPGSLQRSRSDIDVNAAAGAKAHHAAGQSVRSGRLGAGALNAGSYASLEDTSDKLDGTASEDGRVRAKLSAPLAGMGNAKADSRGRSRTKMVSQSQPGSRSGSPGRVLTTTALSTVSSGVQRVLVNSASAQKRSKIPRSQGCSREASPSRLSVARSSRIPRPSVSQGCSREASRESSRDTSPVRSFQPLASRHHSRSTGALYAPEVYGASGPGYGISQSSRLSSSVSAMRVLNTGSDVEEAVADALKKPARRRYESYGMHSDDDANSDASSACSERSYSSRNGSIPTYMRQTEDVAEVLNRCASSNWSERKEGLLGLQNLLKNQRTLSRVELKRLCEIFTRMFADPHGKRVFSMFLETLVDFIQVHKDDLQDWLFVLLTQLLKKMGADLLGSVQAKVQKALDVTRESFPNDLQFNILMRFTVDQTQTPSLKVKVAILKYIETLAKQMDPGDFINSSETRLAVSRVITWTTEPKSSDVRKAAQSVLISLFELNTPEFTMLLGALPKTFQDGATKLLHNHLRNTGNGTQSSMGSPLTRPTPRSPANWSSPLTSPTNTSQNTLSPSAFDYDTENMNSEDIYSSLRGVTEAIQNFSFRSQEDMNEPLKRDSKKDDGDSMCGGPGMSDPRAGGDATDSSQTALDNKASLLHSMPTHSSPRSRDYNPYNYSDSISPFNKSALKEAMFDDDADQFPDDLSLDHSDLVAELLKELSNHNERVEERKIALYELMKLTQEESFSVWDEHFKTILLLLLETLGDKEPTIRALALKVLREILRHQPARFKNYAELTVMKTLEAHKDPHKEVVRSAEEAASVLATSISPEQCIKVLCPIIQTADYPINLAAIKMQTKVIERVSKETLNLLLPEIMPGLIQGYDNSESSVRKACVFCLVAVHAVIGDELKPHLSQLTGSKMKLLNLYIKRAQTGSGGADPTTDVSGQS
inactive: [1] -0.175 | [3] 0.054 | [4] 0.034 | [5] -0.087 | [6] -0.024 | [7] 0.051 | [8] 0.038 | [9] 0 | [11] -0.073 | [12] -0.232 | [13] -0.132 | [14] 0.016 | [15] -0.041 | [16] -0.1 | [17] 0.015 | [18] 0.035 | [19] 0.084 | [20] -0.043
active: [2] -0.326 | [10] -0.227

CDC37L1 (UniProt Q7L3B6)
Sequence of UniProt Q7L3B6 (Q7L3B6 whole entry, looked up): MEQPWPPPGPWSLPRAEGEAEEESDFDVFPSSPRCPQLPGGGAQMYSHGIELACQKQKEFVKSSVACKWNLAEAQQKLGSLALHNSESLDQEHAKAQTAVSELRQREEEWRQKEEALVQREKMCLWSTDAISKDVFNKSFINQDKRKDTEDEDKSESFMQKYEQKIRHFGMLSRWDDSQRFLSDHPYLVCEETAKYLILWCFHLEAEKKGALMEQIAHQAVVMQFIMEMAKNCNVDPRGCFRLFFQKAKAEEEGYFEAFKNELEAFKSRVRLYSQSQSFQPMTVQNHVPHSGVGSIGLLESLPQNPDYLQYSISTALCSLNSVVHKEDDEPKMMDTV
active: [14] -0.308
inactive: [1] -0.14 | [2] -0.199 | [3] 0.059 | [4] 0.029 | [5] 0.02 | [6] 0.091 | [7] -0.054 | [8] 0.005 | [9] 0.001 | [10] -0.048 | [11] -0.003 | [12] 0.021 | [13] -0.093 | [15] 0.002 | [16] 0.059 | [17] -0.058 | [18] -0.013 | [19] 0.005 | [20] 0.018

CELF2 isoform 3 (UniProt O95319)
Sequence of UniProt O95319 (O95319 whole entry, looked up): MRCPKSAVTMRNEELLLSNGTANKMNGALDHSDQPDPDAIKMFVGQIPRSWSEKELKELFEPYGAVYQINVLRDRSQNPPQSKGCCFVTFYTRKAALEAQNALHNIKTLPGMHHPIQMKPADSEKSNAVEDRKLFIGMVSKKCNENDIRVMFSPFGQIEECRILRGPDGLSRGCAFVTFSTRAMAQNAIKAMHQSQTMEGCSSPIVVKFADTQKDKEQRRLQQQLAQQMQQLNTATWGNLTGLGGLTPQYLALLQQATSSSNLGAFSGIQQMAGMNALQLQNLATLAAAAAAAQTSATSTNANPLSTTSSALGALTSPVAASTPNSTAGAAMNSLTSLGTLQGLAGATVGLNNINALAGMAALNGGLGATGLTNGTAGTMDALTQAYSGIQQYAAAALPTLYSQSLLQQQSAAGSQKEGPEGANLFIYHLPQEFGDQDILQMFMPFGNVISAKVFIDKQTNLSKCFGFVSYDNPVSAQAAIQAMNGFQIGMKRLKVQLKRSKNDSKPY
inactive: [1] 0.115 | [2] -0.028 | [3] 0.02 | [4] 0.018 | [5] -0.027 | [6] 0.103 | [7] 0.006 | [8] -0.049 | [9] -0.04 | [10] 0.111 | [11] -0.011 | [12] 0.076 | [13] 0.036 | [14] -0.102 | [15] -0.034 | [16] 0.098 | [17] 0.125 | [18] -0.099 | [19] -0.041 | [20] -0.032

CHEK1 (UniProt O14757)
Sequence of UniProt O14757 (O14757 whole entry, looked up): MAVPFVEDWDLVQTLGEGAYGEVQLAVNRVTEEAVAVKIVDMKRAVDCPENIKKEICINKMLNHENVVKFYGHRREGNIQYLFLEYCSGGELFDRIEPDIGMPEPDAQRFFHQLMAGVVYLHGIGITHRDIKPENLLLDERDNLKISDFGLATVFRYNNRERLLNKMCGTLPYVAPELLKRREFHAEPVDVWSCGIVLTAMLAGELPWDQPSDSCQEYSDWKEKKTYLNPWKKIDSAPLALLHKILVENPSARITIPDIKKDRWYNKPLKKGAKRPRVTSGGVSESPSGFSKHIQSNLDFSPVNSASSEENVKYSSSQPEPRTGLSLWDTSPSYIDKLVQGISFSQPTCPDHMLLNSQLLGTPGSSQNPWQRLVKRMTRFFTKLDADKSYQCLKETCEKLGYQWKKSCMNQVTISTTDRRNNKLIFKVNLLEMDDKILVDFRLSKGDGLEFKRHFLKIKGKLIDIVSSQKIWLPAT
inactive: [1] -0.137 | [3] 0.005 | [4] 0.055 | [5] -0.012 | [6] -0.101 | [7] 0.003 | [8] 0.046 | [9] -0.029 | [10] -0.159 | [11] 0 | [13] -0.041 | [14] 0.09 | [16] -0.031 | [17] -0.071 | [18] 0.003 | [19] 0.043 | [20] 0
active: [2] -0.274 | [12] -0.271 | [15] -0.32

CBS (UniProt P35520)
Sequence of UniProt P35520 (P35520 whole entry, looked up): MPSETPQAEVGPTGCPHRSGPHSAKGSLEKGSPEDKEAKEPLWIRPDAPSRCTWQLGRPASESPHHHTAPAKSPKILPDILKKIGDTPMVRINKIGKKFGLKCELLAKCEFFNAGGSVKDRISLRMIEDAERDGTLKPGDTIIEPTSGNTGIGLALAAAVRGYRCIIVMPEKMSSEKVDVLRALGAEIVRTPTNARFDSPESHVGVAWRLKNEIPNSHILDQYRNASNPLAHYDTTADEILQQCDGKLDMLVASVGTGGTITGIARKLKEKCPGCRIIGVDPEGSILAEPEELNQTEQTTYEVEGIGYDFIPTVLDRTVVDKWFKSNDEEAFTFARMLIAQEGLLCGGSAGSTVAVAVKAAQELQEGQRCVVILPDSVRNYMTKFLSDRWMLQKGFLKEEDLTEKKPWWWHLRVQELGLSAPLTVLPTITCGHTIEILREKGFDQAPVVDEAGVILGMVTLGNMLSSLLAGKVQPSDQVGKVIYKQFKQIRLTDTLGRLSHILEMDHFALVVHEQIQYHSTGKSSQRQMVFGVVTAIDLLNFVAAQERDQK
inactive: [1] 0.007 | [2] 0.036 | [3] -0.049 | [4] 0.035 | [5] -0.019 | [6] 0.02 | [7] -0.012 | [8] 0.012 | [9] -0.073 | [10] -0.03 | [11] -0.009 | [12] 0.011 | [13] -0.035 | [14] -0.069 | [15] -0.021 | [16] 0.003 | [17] -0.061 | [18] -0.03 | [19] -0.001 | [20] -0.013
